Assay results taken from PubChem BioAssay (NCATS).
Values joined by “and” are separate entries in the source; they are usually repeats but may differ in a detail not shown here. Equal values may be shown once. Inconclusive results are not listed. Active and inactive are the calls of the source. Calls follow the shape of the dose curve; as a rule, active = well fitted inhibition curve with a large enough effect; inconclusive = small, poorly fitted or top-dose-only effect; inactive = flat fitted curve, though single readings scatter.

Assays:
CRL-7250 = normal cell line; test: Cytotoxic Profiling of Annotated Libraries Using Quantitative High-Throughput Screening (AID 1296008); settings: Five cell lines viability, CellTiter-Glo ATP luminescence, 48-72 h; max response: hits give low values; also: potency is read from the fitted curve at half-maximal effect; as to max response: % is scaled to controls: 0 for no effect and ±100 for the full control effect
Summary of the method: (§1)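 Compounds were pin-transferred onto cells and incubated 48 or 72 hr at 37 degree Celsius, 95% humidity. CellTiter-Glo was added, plates sat 10 min at room temperature, then ATP-coupled luminescence was imaged as the viability read-out.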

HEK293 = test: as above; settings: Five cell lines viability, CellTiter-Glo ATP luminescence, 48-72 h; max response: hits give low values
Summary of the method: as §1

HaCat [1] = test: as above; settings: Five cell lines viability, CellTiter-Glo ATP luminescence, 48-72 h; max response: hits give low values
Summary of the method: as §1

KB-3-1 = test: as above; settings: Five cell lines viability, CellTiter-Glo ATP luminescence, 48-72 h; max response: hits give low values
Summary of the method: as §1

HACAT [2] = test: qHTS assay to identify novel small-molecules to repurpose for Merkel cell carcinoma treatment (AID 1296009); settings: MCC and control cell lines, CellTiter-Glo viability, 72 h; series mostly up to 44.8 µM; also: potency is read from the fitted curve at half-maximal effect
Summary of the method: (§2)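 Cells exposed to NPC (8-point) and MIPE (11-point) compound dilutions for 72 hr at 37 degree celsius; viability read by CellTiter-Glo luminescence, normalized to no-cell and DMSO in-plate controls.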

MCC-13 = test: as above; settings: MCC and control cell lines, CellTiter-Glo viability, 72 h; series mostly up to 46 µM
Summary of the method: as §2

MKL-1 = test: as above; settings: MCC and control cell lines, CellTiter-Glo viability, 72 h; series mostly up to 46 µM
Summary of the method: as §2

NIH3T3 = test: Cytotoxic Profiling of Annotated Libraries Using Quantitative High-Throughput Screening (AID 1296008); settings: Five cell lines viability, CellTiter-Glo ATP luminescence, 48-72 h; max response: hits give low values; also: potency is read from the fitted curve at half-maximal effect; as to max response: % is scaled to controls: 0 for no effect and ±100 for the full control effect
Summary of the method: as §1

MCC-26 = test: qHTS assay to identify novel small-molecules to repurpose for Merkel cell carcinoma treatment (AID 1296009); settings: MCC and control cell lines, CellTiter-Glo viability, 72 h; series mostly up to 46 µM; also: potency is read from the fitted curve at half-maximal effect
Summary of the method: as §2

P94_40 = test: qHTS profiling for inhibitors of Plasmodium falciparum proliferation (AID 504749);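 also: 0% = DMSO vehicle and full inhibition = artemisinin control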; settings: P. falciparum in erythrocytes, SYBR Green DNA, 72 h; series mostly up to 28.7 µM
Summary of the method: (§3)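 P. falciparum-infected erythrocytes (0.3% parasitemia, 2.5% hematocrit final) were exposed to compounds for 72 h at 37 C in 5% CO2, then lysed with SYBR Green buffer overnight at room temperature; parasite DNA fluorescence was normalized to artemisinin and DMSO controls.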

PAD = test: as above; settings: P. falciparum in erythrocytes, SYBR Green DNA, 72 h; series mostly up to 28.7 µM
Summary of the method: as §3

PC15 = test: as above; settings: P. falciparum in erythrocytes, SYBR Green DNA, 72 h; series mostly up to 28.7 µM
Summary of the method: as §3

PC26 = test: as above; settings: P. falciparum in erythrocytes, SYBR Green DNA, 72 h; series mostly up to 28.7 µM
Summary of the method: as §3

PC49 = test: as above; settings: P. falciparum in erythrocytes, SYBR Green DNA, 72 h; series mostly up to 28.7 µM
Summary of the method: as §3

SC27B = test: as above; settings: P. falciparum in erythrocytes, SYBR Green DNA, 72 h; series mostly up to 28.7 µM
Summary of the method: as §3

TAB109 = test: as above; settings: P. falciparum in erythrocytes, SYBR Green DNA, 72 h; series mostly up to 28.7 µM
Summary of the method: as §3

TAB113 = test: as above; settings: P. falciparum in erythrocytes, SYBR Green DNA, 72 h; series mostly up to 28.7 µM
Summary of the method: as §3

TAB165 = test: as above; settings: P. falciparum in erythrocytes, SYBR Green DNA, 72 h; series mostly up to 28.7 µM
Summary of the method: as §3

W2 = test: as above; settings: P. falciparum in erythrocytes, SYBR Green DNA, 72 h; series mostly up to 28.7 µM
Summary of the method: as §3
Also: nearly all actives have a fitted effect of over 60% in size.

O=C(O)Cn1nnc(-c2cc(N3CCC(Oc4cc(F)ccc4Br)CC3)no2)n1
inactive: max response (CRL-7250) 1.84% and -2.26% | outcome (HaCat [1]) | Potency (HACAT [2]) | Potency (MCC-13) | Potency (MKL-1)
active: Potency (HEK293) 1.18 µM and 1.3 µM | Potency (KB-3-1) 3.72 µM and 2.31 µM

NC(=O)Nc1cc(-c2cccc(F)c2)sc1C(=O)N[C@H]1CCCNC1
active: Potency (CRL-7250) 4.69 µM and 2.06 µM | Potency (HEK293) 148 nM and 231 nM | Potency (HaCat [1]) 8.33 µM and 1.3 µM | Potency (KB-3-1) 2.09 µM and 1.03 µM | Potency (NIH3T3) 418 nM and 291 nM | Potency (MCC-13) 14.8 µM | Potency (MCC-26) 11.8 µM | Potency (MKL-1) 3.32 µM

COc1cc2nccc(Oc3ccc(NC(=O)C4(C(=O)Nc5ccc(F)cc5)CC4)cc3)c2cc1OC
active: Potency (CRL-7250) 1.48 µM and 13 µM | Potency (HEK293) 14.8 µM and 16.4 µM | Potency (HaCat [1]) 16.6 µM and 25.9 µM | Potency (KB-3-1) 23.5 µM | Potency (NIH3T3) 332 nM and 1.64 µM | Potency (MKL-1) 2.96 µM

CN1c2cc(O)c(N=NC(N)=O)cc2CC1S(=O)(=O)O (configuration not stated)
inactive: Potency (P94_40) | Potency (PAD) | Potency (PC15) | Potency (PC26) | Potency (PC49) | Potency (SC27B) | Potency (TAB109) | Potency (TAB113) | Potency (TAB165) | Potency (W2) | outcome (CRL-7250) | max response (HEK293) 2.9% | max response (HaCat [1]) -1.08% | outcome (KB-3-1) | outcome (NIH3T3) | Potency (MCC-13) | Potency (MCC-26) | Potency (MKL-1)

COc1cc2c(Oc3ccc(-c4cnc(Nc5ccc(F)cc5)n(C)c4=O)cc3F)ccnc2cc1OCCCN1CCOCC1
active: Potency (CRL-7250) 13.2 µM | Potency (HEK293) 4.69 µM | Potency (HaCat [1]) 23.5 µM | Potency (KB-3-1) 9.35 µM | Potency (NIH3T3) 526 nM and 5.8 µM | Potency (MCC-26) 7.43 µM

Cc1nc(Nc2n[nH]c3c2CN(C(=O)N[C@H](CN(C)C)c2ccccc2)C3(C)C)c2sccc2n1
active: Potency (CRL-7250) 1.18 µM and 130 nM | Potency (HEK293) 20.9 nM and 10.3 nM | Potency (HaCat [1]) 7.43 µM | Potency (KB-3-1) 2.35 µM and 2.06 µM | Potency (NIH3T3) 1.16 µM | Potency (MCC-26) 14.8 µM | Potency (MKL-1) 1.48 µM

COc1cc2c(Oc3ccc(NC(=O)C4(C(=O)Nc5ccc(F)cc5)CC4)cc3F)ccnc2cc1OCCCN1CCOCC1
active: Potency (CRL-7250) 10.5 µM and 8.2 µM | Potency (HEK293) 8.33 µM and 18.4 µM | Potency (HaCat [1]) 4.18 µM and 6.51 µM | Potency (KB-3-1) 1.32 µM and 2.91 µM | Potency (NIH3T3) 526 nM and 731 nM | Potency (MCC-13) 14.8 µM | Potency (MKL-1) 4.69 µM

COc1ccc(-c2cc3c(C)nc(N)nc3n(C3CCC(OCCO)CC3)c2=O)cn1 (configuration not stated)
active: Potency (CRL-7250) 23.5 nM and 231 nM | Potency (HEK293) 66.2 nM and 411 nM | Potency (HaCat [1]) 52.6 nM and 2.31 µM | Potency (KB-3-1) 105 nM and 517 nM | Potency (NIH3T3) 1.3 µM | Potency (MCC-13) 1.87 µM | Potency (MCC-26) 1.32 µM | Potency (MKL-1) 4.18 µM

Clc1cccc(-n2nnnc2NCc2ccccc2Oc2ccccn2)c1Cl
inactive: outcome (CRL-7250) | max response (HEK293) -13.7% and -15.5% | max response (HaCat [1]) -3.03% and -4.47% | max response (KB-3-1) -10.9% and -7.38% | outcome (NIH3T3) | Potency (MCC-13) | Potency (MCC-26) | Potency (MKL-1)

CCOC(=O)C1=C(C)NC2=C(C(=O)CC(C)(C)C2)C1c1ccc(-c2ccccc2)cc1 (configuration not stated)
active: Potency (CRL-7250) 26.4 µM and 10.3 µM | Potency (HEK293) 16.6 µM and 2.91 µM | Potency (HaCat [1]) 7.31 µM | Potency (NIH3T3) 20.9 µM and 5.8 µM
inactive: outcome (KB-3-1) | Potency (MCC-13) | Potency (MCC-26)

CC[C@@H]1C(=O)N(C)c2cnc(Nc3ccc(C(=O)NC4CCN(C)CC4)cc3OC)nc2N1C1CCCC1
active: Potency (CRL-7250) 2.64 µM | Potency (HEK293) 0.0166 µM | Potency (HaCat [1]) 0.0332 µM | Potency (KB-3-1) 0.0083 µM | Potency (NIH3T3) 1.87 µM | Potency (MCC-13) 0.662 µM | Potency (MKL-1) 0.0235 µM

C=CCn1c(=O)c2cnc(Nc3ccc(N4CCN(C)CC4)cc3)nc2n1-c1cccc(C(C)(C)O)n1
active: Potency (HEK293) 235 nM and 920 nM | Potency (HaCat [1]) 332 nM and 1.64 µM | Potency (KB-3-1) 0.264 µM | Potency (NIH3T3) 469 nM and 1.16 µM | Potency (MCC-13) 6.62 µM | Potency (MCC-26) 4.69 µM | Potency (MKL-1) 0.662 µM
inactive: max response (CRL-7250) -7.63%
